Shown are actives, neighbours in structure and some others; about 0.43% of the full set was active somewhere.
GAA glycogen: qHTS Assay for Inhibitors and Activators of Human alpha-Glucosidase Cleavage of Glycogen. Potency, µM (doses to about 76.4 µM), for inactives: at the top dose activity change, negative = inhibition, most hits filed as inhibitors. 300,000 tested, 0.38% active. recombinant GAA, glycogen substrate, Amplex Red glucose oxidase fluorescence. Lysosomal alpha-glucosidase (Homo sapiens), P10253;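 further: potency means the concentration at half of the fitted maximal effect; 0% = full enzyme reaction and -100% = no-enzyme basal signal; the screen sought inhibitors and activators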
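Recombinant human enzyme (4 nM); glycogen substrate; 37 C, 40 min, pH 5.0. Readout: coupled glucose oxidase/Amplex Red fluorescence.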
aGlu spleen mod: qHTS Assay for Inhibitors and Activators of Human alpha-Glucosidase From Spleen Homogenate; human spleen homogenate, 4-MU-alpha-glucoside fluorescence; Potency, µM (doses to about 79.9 µM), for the others: at the top dose activity change, negative = inhibition, hits mostly inhibitors; 240,000 tested, 0.006% active; AID 2112, 2009;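 further: potency means the concentration at half of the fitted maximal effect; 0% = enzyme with vehicle and -100% = no enzyme basal signal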
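Compounds were titrated against alpha-glucosidase in spleen homogenate at pH 5.0, with 1 mM 4-methylumbelliferyl substrate for 40 min at 37 C. Reactions were quenched with pH 10 NaOH/glycine and fluorescence measured.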
GAA inh: qHTS Assay for Inhibitors of Human alpha-Glucosidase as a Potential Chaperone Treatment of Pompe Disease; Lysosomal alpha-glucosidase (Homo sapiens), P10253; purified human GAA, 4-MU-alpha-glucoside fluorescence; Potency, µM (titrated, usually from 76.9 µM), for the others: top-dose activity change, negative = inhibition, most hits filed as inhibitors; 200,000 tested, 0.005% active; AID 1466, 2008;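 further: potency means the concentration at half of the fitted maximal effect; plate controls were uninhibited enzyme wells for no effect and no-enzyme background for full effect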
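Fluorogenic assay: 4 nM human alpha-glucosidase with 400 uM 4-methylumbelliferyl-alpha-D-pyranoside in 50 mM citrate/phosphate, 0.005% Tween-20, pH 5.0, 20 min at room temperature. Compounds tested up to 77 uM; AC50 from Hill fits.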
N370S GC mod: qHTS Assay for Inhibitors and Activators of N370S glucocerebrosidase as a Potential Chaperone Treatment of Gaucher Disease; Potency, µM (titrated, usually from 59.4 µM), for inactives: at the highest dose activity change, negative = inhibition, most hits filed as inhibitors; AID 2101, 2009; 330,000 tested, 0.092% active; N370S GC spleen homogenate, 4MU-glucoside fluorescence;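 further: potency means the concentration at half of the fitted maximal effect; 0% = full enzyme activity and -100% = no enzyme basal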
GLA inh pH 4.5: qHTS Assay for Inhibitors of Human alpha-Galactosidase at pH 4.5 | 230,000 tested, under 10 active | activity change, negative = inhibition, % at 105 µM | Alpha-galactosidase A (Homo sapiens), P06280 | purified enzyme, 4-MU-alpha-Gal fluorescence, pH 4.5;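 further: 0% = full activity with enzyme and -100% = basal without enzyme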
aGal spleen mod: qHTS Assay for Inhibitors and Activators of Human alpha-Galactosidase From Spleen Homogenate; Alpha-galactosidase A (Homo sapiens), P06280; human spleen homogenate, 4MU-alpha-Gal fluorescence, 40 min; Potency, µM (titrated, usually from 80 µM), for the others: at the top dose activity change, negative = inhibition, usual class: inhibitors; 240,000 tested, 0.008% active; AID 2107, 2009;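 further: potency means the concentration at half of the fitted maximal effect; 0% = enzyme with vehicle and -100% = no enzyme basal signal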
Target sequence (P06280 32-429 limits assumed): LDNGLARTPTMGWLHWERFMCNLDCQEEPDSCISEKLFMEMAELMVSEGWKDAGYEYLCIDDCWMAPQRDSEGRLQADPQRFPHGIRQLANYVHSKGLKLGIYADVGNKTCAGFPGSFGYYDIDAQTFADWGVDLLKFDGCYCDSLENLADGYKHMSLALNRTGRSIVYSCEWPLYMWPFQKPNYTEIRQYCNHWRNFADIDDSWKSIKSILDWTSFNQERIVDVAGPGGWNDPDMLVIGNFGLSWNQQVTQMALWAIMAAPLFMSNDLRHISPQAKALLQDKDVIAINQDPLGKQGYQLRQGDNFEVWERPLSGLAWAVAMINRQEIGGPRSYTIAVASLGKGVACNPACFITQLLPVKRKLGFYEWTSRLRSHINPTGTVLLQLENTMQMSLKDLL
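qHTS titration in buffer at pH 5.0. Alpha-galactosidase activity in spleen homogenate was measured via 4-methylumbelliferone release from 1 mM fluorogenic substrate after 40 min at 37C and a pH 10 stop. AC50 came from Hill fits of control-normalized data.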
Numbers without * were called inactive; u = inconclusive; x = no result shown; [ ] = another dose, or the depositor's remark. The call rests on the fitted dose curve; in most records, active means well fitted curve in the direction sought with a large enough effect; inconclusive means small, poorly fitted or top-dose-only effect, or another doubt; inactive means no such curve, though single readings can be large; an effect the other way counts as inactive or inconclusive.

SMILES | GAA glycogen | aGlu spleen mod | GAA inh | N370S GC mod | GLA inh pH 4.5 | aGal spleen mod
COc1ccc2c(c1OC)C(Cc1ccccc1)N1CCc3cc4c(cc3C1C2)OCO4 (stereo unspecified) | x | -4% | x | 14% | -10 | -5%
Cc1c(NC(=O)Nc2ccc(Cl)cc2Cl)c(=O)n(-c2ccccc2)n1C | -9% | 0% | 6% | 12% | 0 | 4%
CCOC(=O)c1c(C)oc2c1cc(O)c1ccccc12 | u | -13% | 1% | 12% | -13 | -2%
C/C(=C\C(=O)c1ccncc1)Nc1ccccc1O | 25µM* | -3% | -4% | -3% | -17 | 10%
COc1cccc(OC)c1C1=Nn2c(nnc2-c2ccccc2C)SC1 | x | -7% | x | 0% | x | 6%
CCCCCCNC(=O)Nc1ccc(S(=O)(=O)Nc2ccc(CCNC[C@H](O)COc3ccc(O)cc3)cc2)cc1 | x | -13% | x | 7.9µM* | -13 | 0%
Cc1ccccc1N=C1NC(=O)CC(c2ccccc2)S1 (stereo unspecified) | 11µM* | 6% | 1% | -5% | -5 | -5%
CN(C)C1CCc2[nH]c3ccc(NC(=O)c4ccc(F)cc4)cc3c2C1 (stereo unspecified) | x | 9% | x | 19% | x | -1%
COC(=O)CNc1c(-c2ccccc2)nc2ccc(Br)cn12 | u | -7% | -8% | 11µM* | -2 | -17%
O=C(CCCn1c(SCC(=O)c2ccc(O)c(O)c2)nc2ccccc2c1=O)NCC1CCCO1 (stereo unspecified) | 5.6µM* | -3% | 11% | 3% | 1 | 1%
Cc1ccc(C(=O)Nc2nc3ccccc3n3nnnc23)cc1 | 2% | -1% | -1% | 2% | -21 | 6%
CCCn1cnc2cc(NCc3cccc(OC)c3O)ccc21 | 18µM* | -2% | -3% | 4% | -1 | 2%
CCOC(=O)C1CCCN(c2nc3ccccc3nc2C(C#N)C(=O)OCC)C1 (stereo unspecified) | -2% | -3% | 0% | 8% | 1 | -8%
Cc1ccc(Nc2c(-c3ccc(N(C)C)cc3)nc3ncccn23)cc1 | -23% | 8% | -4%[15.4 µM] | -1% | 0 | 2%
CCOc1ccc(N(CC(=O)Nc2ccc(CC)cc2)S(=O)(=O)c2c(C)[nH]c(=O)[nH]c2=O)cc1 | -18%[76.3 µM] | x | x | 3.5µM* | x | x
